From PubChem BioAssay (EPA / NIEHS) come the findings set out here.

Values joined by “and” are separate entries in the source; they are usually repeats but may differ in a detail not shown here. Equal entries are not always repeated. The source holds several records for some structures; these can differ, active in one and inactive in another. Active and inactive are the calls of the source. How the source made its calls: active means hit-call score of the fitted dose curve at least 0.9, where 1 is the maximum; inactive means score below 0.9.

Assay [1] is described as follows: ATG_E_Box_CIS: Attagene CIS-FACTORIAL HepG2 Assay for human Enhancer Box (E-box) (AID 2282936). Particulars: HepG2 E-box cis-reporter transcription, actives raise or lower the signal. Summed up: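 In this cell-based setup, HepG2 cells bearing transfected promoter-driven reporter units were exposed to chemicals for 24 h; reporter transcripts were amplified, 6-FAM-labelled, cut with HpaI and sized by capillary electrophoresis.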

Assay [2] is described as follows: ATG_M_61_CIS: Attagene CIS-FACTORIAL HepG2 Assay for M61 Transcription Factor (Internal Marker) (AID 2282937). Particulars: HepG2 Attagene CIS-FACTORIAL M61 internal marker reporter; actives raise or lower the signal. The essentials: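 Background-control endpoint: HepG2 cells with cis-regulated reporter constructs, 24 h exposure, reporter mRNA detected via fluorescent primer extension and capillary electrophoresis; values from bidirectional fitting with DMSO baseline.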

Assay [3] in a line: ATG_EGR_CIS: Attagene CIS-FACTORIAL HepG2 Assay for human Early Growth Response 1 (EGR1) (AID 2282938). Particulars: HepG2 Attagene CIS-FACTORIAL EGR reporter mRNA; actives raise or lower the signal. Summed up:
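Endpoint derived by bidirectional fitting versus DMSO vehicle. Method: cis-promoter reporter units transfected into HepG2, 24 h dosing, RNA isolation, RT-PCR with 6-FAM primer extension and HpaI digestion, then capillary electrophoresis fluorescence detection.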

Assay [4] in a line: ATG_M_19_CIS: Attagene CIS-FACTORIAL HepG2 Assay for M19 Transcription Factor (Internal Marker) (AID 2282939). Particulars: HepG2 Attagene CIS-FACTORIAL M19 internal marker reporter; actives raise or lower the signal. The essentials:
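Chemical-treated HepG2 (24 h) with MRTU constructs; reporter transcripts detected by fluorescent RT-PCR fragment analysis on capillary electrophoresis. Internal background marker, DMSO as baseline.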

A short description of assay [5]: ATG_ERE_CIS: Attagene CIS-FACTORIAL HepG2 Assay for Estrogen Response Element (ERE) (AID 2282940). Particulars: HepG2 ERE cis-reporter, Attagene RNA transcript; actives raise or lower the signal. The essentials:
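Human liver cells (HepG2) bearing transiently transfected, promoter-regulated reporter units were exposed 24 h. Reporter mRNA induction was detected by capillary electrophoresis of labelled RT-PCR products and fitted bidirectionally to DMSO.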

Assay [6] in a line: ATG_Ets_CIS: Attagene CIS-FACTORIAL HepG2 Assay for human Erythroblast Transformation Specific (ETS) (AID 2282941). Particulars: HepG2 ETS cis-reporter transcription, actives raise or lower the signal. The essentials:
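RT-PCR/capillary electrophoresis fluorescence read-out of reporter mRNA; HepG2 transient multi-reporter transfection; 24 h compound exposure; gain or loss of signal fitted bidirectionally relative to DMSO.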

Assay [7] has as its target Hepatocyte nuclear factor 3-beta (Homo sapiens) (UniProt Q9Y261). In words: ATG_FoxA2_CIS: Attagene CIS-FACTORIAL HepG2 Assay for human Forkhead box A2 (FOXA2) (AID 2282942). Particulars: HepG2 cis-reporter transcription factor activity, 24 h; actives raise or lower the signal. Summed up:
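Measured: reporter mRNA induction or loss in HepG2 transiently carrying multiple cis-regulated reporter units, 24 h after dosing. Quantified by RT-PCR plus capillary electrophoresis, normalised to DMSO.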

Assay [8] in a line: ATG_FoxO_CIS: Attagene CIS-FACTORIAL HepG2 Assay for human Forkhead box O (FoxO) (AID 2282943). Particulars: HepG2 Attagene cis-reporter, FoxO element, mRNA; actives raise or lower the signal. Summed up:
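HepG2 cells transiently transfected with cis-element-driven reporter units report endogenous FoxO activity. After 24 h chemical exposure, reporter mRNA quantified by RT-PCR, fluorescent labeling, HpaI digestion and capillary electrophoresis; bidirectional fit versus DMSO.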

Assay [9] in a line: ATG_GATA_CIS: Attagene CIS-FACTORIAL HepG2 Assay for human GATA Binding Protein (AID 2282944). Particulars: HepG2 GATA cis-element reporter, Attagene multiplex mRNA; actives raise or lower the signal. Summed up: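 Transfected cis-reporter HepG2 cells were treated with chemicals for 24 hours. Total RNA was then converted to cDNA, amplified with reporter-specific primers and analysed by fluorescent capillary electrophoresis, using DMSO-treated wells as baseline.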

Assay [10] is described as follows: ATG_GLI_CIS: Attagene CIS-FACTORIAL HepG2 Assay for human Zinc Finger Protein GLI1 (AID 2282945). Particulars: HepG2, Attagene cis-factorial reporter mRNA, GLI element; actives raise or lower the signal. The essentials:
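Transiently transfected HepG2 cells report endogenous transcription factor activity via cis-element-driven reporter units. After 24 h compound exposure, reporter mRNA was measured by RT-PCR with capillary electrophoresis; bidirectional fitting against DMSO baseline.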

The target of assay [11] is Bile acid receptor (Homo sapiens) (UniProt Q96RI1). The assay can be described thus: ATG_IR1_CIS: Attagene CIS-FACTORIAL HepG2 Assay for human Nuclear Receptor Subfamily 1 Group H Member 4 (NR1H4), IR1 submotif (AID 2282946). Particulars: IR1 reporter transcription, actives raise or lower the signal. The essentials:
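Fluorescence of capillary-separated, HpaI-digested RT-PCR reporter products gave IR1-element mRNA induction in HepG2 cells 24 h after dosing. Endogenous transcription factors drove the cis-regulated reporters; activity was fitted bidirectionally against DMSO.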

A short description of assay [12]: ATG_GRE_CIS: Attagene CIS-FACTORIAL HepG2 Assay for human Glucocorticoid Response Elements (GRE) (AID 2282947). Particulars: HepG2 GRE cis-reporter, Attagene multiplex mRNA; actives raise or lower the signal. The essentials:
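Fluorescence intensity of reporter-specific cDNA fragments, separated by capillary electrophoresis, provides the signal. Constructs carry cis-regulating promoters in transiently transfected HepG2 liver cells; 24 h incubation; fitting is bidirectional against DMSO.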

A short description of assay [13]: ATG_ISRE_CIS: Attagene CIS-FACTORIAL HepG2 Assay for human Interferon Regulatory Factor 1 (IRF1) binding to an Interferon-Stimulated Response Element (ISRE) (AID 2282948). Particulars: HepG2 ISRE cis-reporter (Attagene), mRNA transcription readout; actives raise or lower the signal. The essentials:
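Read-out: fluorescent RT-PCR products resolved by capillary electrophoresis, reporting endogenous transcription factor activity via ISRE-driven reporter mRNA in transfected HepG2 cells dosed for 24 h; gain or loss fitted relative to DMSO.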

Assay [14] is described as follows: ATG_M_32_CIS: Attagene CIS-FACTORIAL HepG2 Assay for M32 Transcription Factor (Internal Marker) (AID 2282949).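 Further: background control marker of the multiplexed CIS panel rather than a real target.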 Particulars: HepG2 Attagene cis-factorial M32 reporter, mRNA; actives raise or lower the signal. Summed up:
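HepG2 transfectants (cis-regulated reporter transcription units) dosed 24 h. Reporter mRNA by RT-PCR plus CE, analysed as gain or loss relative to DMSO.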

The nature of assay [15]: ATG_M_06_CIS: Attagene CIS-FACTORIAL HepG2 Assay for M06 Transcription Factor (Internal Marker) (AID 2282950). Particulars: HepG2 Attagene CIS-FACTORIAL M06 internal marker reporter; actives raise or lower the signal. The essentials:
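Cells (HepG2, transiently carrying cis-driven reporter units) receive chemical for 24 h before RNA isolation. Reporter cDNA is PCR-amplified, FAM-labelled by primer extension, HpaI-digested and sized on a capillary analyser.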

The target of assay [16] is Hypoxia-inducible factor 1-alpha (Homo sapiens) (UniProt Q16665). In words: ATG_HIF1a_CIS: Attagene CIS-FACTORIAL HepG2 Assay for human Hypoxia Inducible Factor 1 (HIF1A) (AID 2282951). Particulars: HepG2 Attagene cis-factorial HIF1a reporter transcription; actives raise or lower the signal. The essentials: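 Dosed 24 h, transfected HepG2 cells yielded total RNA whose reporter transcripts were RT-PCR-amplified and sized by capillary electrophoresis using fluorescent labelling; DMSO defined baseline, with gain and loss of signal both fitted.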

Assay [17] concerns the target Hepatocyte nuclear factor 6 (Homo sapiens) (UniProt Q9UBC0). The assay can be described thus: ATG_HNF6_CIS: Attagene CIS-FACTORIAL HepG2 Assay for human Hepatocyte Nuclear Factor 6 (HNF6) (AID 2282952). Particulars: HepG2 Attagene cis-factorial HNF6 reporter transcription; actives raise or lower the signal. Summed up: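 Twenty-four-hour chemical treatment of reporter-transfected HepG2 cells precedes RNA isolation, DNase-treated reverse transcription and PCR of reporter sequences. Labelled fragments are sized by capillary electrophoresis and fitted bidirectionally versus DMSO.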

Assay [18] deals with Heat shock factor protein 1 (Homo sapiens) (UniProt Q00613). In words: ATG_HSE_CIS: Attagene CIS-FACTORIAL HepG2 Assay for human Heat Shock Transcription Factor 1 (HSE) (AID 2282953). Particulars: HepG2 HSE cis-reporter, Attagene RNA transcription; actives raise or lower the signal. Summed up:
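Liver-derived HepG2 cells carry transiently introduced multiple reporter units governed by cis promoters. Reporter RNA measured 24 h post-dose through reverse transcription, PCR amplification, fluorescent labelling and capillary electrophoresis, normalised to DMSO.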

Assay [19] is described as follows: ATG_MRE_CIS: Attagene CIS-FACTORIAL HepG2 Assay for human Metal Responsive Element (MRE) (AID 2282954). Particulars: HepG2 MRE cis-reporter transcription, Attagene multiplex; actives raise or lower the signal. The essentials:
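Measured here is mRNA induction from an MRE cis-element reporter in HepG2 after 24 h, quantified by fluorescence of labelled RT-PCR products on capillary electrophoresis; gain- and loss-of-signal fits use DMSO as baseline.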

The nature of assay [20]: ATG_PBREM_CIS: Attagene CIS-FACTORIAL HepG2 Assay for human Phenobarbital-responsive Enhancer Module (PBREM) (AID 2282955). Particulars: HepG2 PBREM cis-reporter, Attagene multiplexed transcription; actives raise or lower the signal. Summed up:
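Transfected liver-derived HepG2 cells exposed 24 h; PBREM reporter transcript quantified via RT-PCR and capillary electrophoresis, with activity in either direction referenced to DMSO.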

As a reminder, the AC50 is the concentration giving half of the maximal activity seen.

Sequence of Hepatocyte nuclear factor 6 (Homo sapiens) (Q9UBC0 whole entry, looked up, the tested form may be a part): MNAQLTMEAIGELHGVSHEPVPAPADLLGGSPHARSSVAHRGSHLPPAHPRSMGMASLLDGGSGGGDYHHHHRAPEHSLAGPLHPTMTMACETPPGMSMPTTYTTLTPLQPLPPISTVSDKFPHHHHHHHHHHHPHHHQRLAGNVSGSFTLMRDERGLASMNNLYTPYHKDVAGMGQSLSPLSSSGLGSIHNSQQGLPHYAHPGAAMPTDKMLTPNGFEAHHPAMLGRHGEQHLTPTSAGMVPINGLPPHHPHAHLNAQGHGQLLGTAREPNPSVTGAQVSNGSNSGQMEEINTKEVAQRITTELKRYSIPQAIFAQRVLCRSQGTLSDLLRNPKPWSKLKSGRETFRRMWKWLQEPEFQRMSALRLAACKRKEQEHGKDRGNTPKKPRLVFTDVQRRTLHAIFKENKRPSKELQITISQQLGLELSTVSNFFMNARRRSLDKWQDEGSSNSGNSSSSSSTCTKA
Sequence of Hepatocyte nuclear factor 3-beta (Homo sapiens) (Q9Y261 whole entry, looked up): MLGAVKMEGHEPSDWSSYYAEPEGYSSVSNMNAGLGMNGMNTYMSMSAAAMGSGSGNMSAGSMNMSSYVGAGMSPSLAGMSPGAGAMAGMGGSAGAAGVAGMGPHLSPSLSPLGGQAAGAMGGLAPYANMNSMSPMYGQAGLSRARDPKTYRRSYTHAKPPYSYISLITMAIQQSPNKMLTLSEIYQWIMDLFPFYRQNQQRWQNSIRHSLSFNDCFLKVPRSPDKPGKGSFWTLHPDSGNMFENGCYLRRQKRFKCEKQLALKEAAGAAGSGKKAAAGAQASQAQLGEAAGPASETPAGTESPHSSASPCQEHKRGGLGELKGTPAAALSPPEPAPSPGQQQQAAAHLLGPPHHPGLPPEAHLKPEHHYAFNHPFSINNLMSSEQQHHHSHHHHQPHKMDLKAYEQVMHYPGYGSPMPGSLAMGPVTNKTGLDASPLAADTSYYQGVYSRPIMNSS
Sequence of Bile acid receptor (Homo sapiens) (Q96RI1 whole entry, looked up): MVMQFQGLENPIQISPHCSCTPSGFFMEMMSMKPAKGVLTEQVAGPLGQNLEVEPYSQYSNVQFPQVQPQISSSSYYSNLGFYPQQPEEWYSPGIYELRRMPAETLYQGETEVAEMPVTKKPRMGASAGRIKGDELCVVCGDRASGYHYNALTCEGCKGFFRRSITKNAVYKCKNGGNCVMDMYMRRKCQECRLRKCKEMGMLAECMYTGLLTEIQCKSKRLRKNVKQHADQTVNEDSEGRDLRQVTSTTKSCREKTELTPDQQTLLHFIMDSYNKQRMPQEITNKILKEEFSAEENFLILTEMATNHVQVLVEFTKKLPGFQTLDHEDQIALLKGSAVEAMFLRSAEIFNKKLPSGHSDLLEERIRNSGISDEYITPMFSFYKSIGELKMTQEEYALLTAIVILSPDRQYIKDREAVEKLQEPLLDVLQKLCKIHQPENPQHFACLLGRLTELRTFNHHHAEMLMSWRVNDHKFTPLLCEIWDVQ
Sequence of Heat shock factor protein 1 (Homo sapiens) (Q00613 whole entry, looked up): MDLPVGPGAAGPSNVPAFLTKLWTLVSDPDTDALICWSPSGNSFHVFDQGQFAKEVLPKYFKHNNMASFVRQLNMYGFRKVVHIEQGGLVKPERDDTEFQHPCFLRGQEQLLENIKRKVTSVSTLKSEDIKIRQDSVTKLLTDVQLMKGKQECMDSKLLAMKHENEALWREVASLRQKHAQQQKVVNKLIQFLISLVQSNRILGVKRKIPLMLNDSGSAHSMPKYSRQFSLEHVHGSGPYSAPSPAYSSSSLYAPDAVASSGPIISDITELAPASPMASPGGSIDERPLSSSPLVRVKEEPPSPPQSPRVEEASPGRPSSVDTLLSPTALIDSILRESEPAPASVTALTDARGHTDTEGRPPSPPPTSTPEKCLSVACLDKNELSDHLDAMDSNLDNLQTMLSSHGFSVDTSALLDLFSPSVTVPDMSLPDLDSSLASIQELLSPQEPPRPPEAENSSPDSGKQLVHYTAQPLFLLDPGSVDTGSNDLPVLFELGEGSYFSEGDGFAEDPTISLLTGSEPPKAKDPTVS
Sequence of Hypoxia-inducible factor 1-alpha (Homo sapiens) (Q16665 whole entry, looked up): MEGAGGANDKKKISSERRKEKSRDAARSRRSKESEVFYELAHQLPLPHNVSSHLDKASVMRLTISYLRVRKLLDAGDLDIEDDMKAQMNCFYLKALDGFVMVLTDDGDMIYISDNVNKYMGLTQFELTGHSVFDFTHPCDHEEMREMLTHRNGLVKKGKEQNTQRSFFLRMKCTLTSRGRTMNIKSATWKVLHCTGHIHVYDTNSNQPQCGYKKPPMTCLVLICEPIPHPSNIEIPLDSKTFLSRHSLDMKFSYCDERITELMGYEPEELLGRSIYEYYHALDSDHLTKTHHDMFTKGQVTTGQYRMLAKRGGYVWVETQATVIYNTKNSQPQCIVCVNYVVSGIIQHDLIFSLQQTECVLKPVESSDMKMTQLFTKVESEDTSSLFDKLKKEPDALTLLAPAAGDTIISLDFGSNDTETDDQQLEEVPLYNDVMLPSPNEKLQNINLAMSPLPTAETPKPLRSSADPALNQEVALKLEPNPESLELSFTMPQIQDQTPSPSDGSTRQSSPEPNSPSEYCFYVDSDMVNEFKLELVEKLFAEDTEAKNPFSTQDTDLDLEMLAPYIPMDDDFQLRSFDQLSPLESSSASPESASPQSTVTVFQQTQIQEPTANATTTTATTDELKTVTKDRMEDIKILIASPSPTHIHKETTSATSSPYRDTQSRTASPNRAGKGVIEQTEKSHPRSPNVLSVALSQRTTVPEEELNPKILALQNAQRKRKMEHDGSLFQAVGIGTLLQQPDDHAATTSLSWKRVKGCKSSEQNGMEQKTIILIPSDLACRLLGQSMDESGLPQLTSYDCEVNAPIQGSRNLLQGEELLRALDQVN

As to `CCC(C)c1cc([N+](=O)[O-])cc([N+](=O)[O-])c1O` (stereo not drawn), the outcome in [1], in assay [2], in assay [3], in assay [4], in assay [5] and in assay [6] was inactive. Also, the call in assay [7], in assay [8], in assay [9], in assay [10], in assay [11] and in assay [12] was inactive. Further, the compound was called inactive in [14], in assay [15], in assay [16], in assay [17], in [18] and in assay [20]. In addition, the figures for the AC50 in assay [13] and in assay [19] were 8.83 µM (active) and 13.5 µM (active), respectively.
Regarding `CCSC(=O)N(CC)C1CCCCC1`, the outcome in assay [1], in assay [2], in assay [3], in assay [4], in assay [5] and in assay [6] was inactive. Moreover, the compound was called inactive in assay [7], in assay [8], in assay [9], in assay [10], in [11] and in [12]. In addition, the outcome in assay [13], in assay [14], in assay [15], in [16], in assay [17] and in assay [18] was inactive. Besides, the call in [19] was inactive.
Regarding `CCC(C)(c1ccc(O)cc1)c1ccc(O)cc1`, the AC50 in assay [1] was 43.5 µM (active); in assay [3], 48.8 µM (active); in assay [5], 198 nM (active) [middle of 4 runs]; in assay [6], 53.8 µM (active); in assay [9], 44.9 µM (active); in assay [10], 60.5 µM (active). In addition, the AC50 was 43 µM (active) and 33.4 µM (active) and 54.5 µM (active) in assay [11]; 45.6 µM (active) and 50.3 µM (active) and 33.4 µM (active) in assay [13]; 75.9 nM (active) and 26.2 µM (active) in assay [16]; 51.8 µM (active) in assay [17]; 1.17 µM (active) in [20]. Moreover, the result in assay [1], in assay [2], in assay [3], in [4], in [6] and in assay [7] was inactive. The compound was called inactive in assay [8], in assay [9], in assay [10], in [11], in assay [13] and in [14]. Besides, the compound was called inactive in assay [15], in assay [16], in assay [17] and in assay [20].
On to `Cc1ccccc1O`, for which the result in assay [1], in assay [2], in assay [3], in assay [4], in assay [5] and in assay [6] was inactive. Also, the outcome in [7], in assay [8], in assay [9], in [10], in [12] and in assay [13] was inactive. For the same compound, the result in assay [14], in assay [15], in [16], in assay [17], in assay [18] and in [19] was inactive. Also, in [20], the outcome was inactive.
Regarding `Cc1ccc(O)c(C)c1`, the outcome in assay [1], in [2], in assay [3], in [4], in assay [5] and in assay [6] was inactive. Further, the outcome in [7], in assay [8], in assay [9], in assay [10], in assay [12] and in assay [13] was inactive. Moreover, the compound was classed as inactive in assay [14], in assay [15], in assay [16], in assay [17], in [18] and in assay [19].
